# Measurements as given in publication PMC7862700, “An all-to-all approach to the identification of sequence-specific readers for epigenetic DNA modifications on cytosine”.
# Columns and labels:
# Experiment in all cases: DAPPL (digital affinity profiling via proximity ligation, sequencing); 10 mM Tris-HCl pH 7.5, 50 mM NaCl, 1 mM DTT, 4% glycerol, room temperature, 30 min; GST-TFs on glutathione beads, 16-mer random dsDNA library, 0.1% formaldehyde crosslink after washing; high values mean tight binding
# FLI1 = molecular target: T1, FLI1 (Homo sapiens, UniProt Q01543 1-452); conditions: protein: recombinant; tags: N-terminal GST; dsDNA, one strand shown
# T1 sequence: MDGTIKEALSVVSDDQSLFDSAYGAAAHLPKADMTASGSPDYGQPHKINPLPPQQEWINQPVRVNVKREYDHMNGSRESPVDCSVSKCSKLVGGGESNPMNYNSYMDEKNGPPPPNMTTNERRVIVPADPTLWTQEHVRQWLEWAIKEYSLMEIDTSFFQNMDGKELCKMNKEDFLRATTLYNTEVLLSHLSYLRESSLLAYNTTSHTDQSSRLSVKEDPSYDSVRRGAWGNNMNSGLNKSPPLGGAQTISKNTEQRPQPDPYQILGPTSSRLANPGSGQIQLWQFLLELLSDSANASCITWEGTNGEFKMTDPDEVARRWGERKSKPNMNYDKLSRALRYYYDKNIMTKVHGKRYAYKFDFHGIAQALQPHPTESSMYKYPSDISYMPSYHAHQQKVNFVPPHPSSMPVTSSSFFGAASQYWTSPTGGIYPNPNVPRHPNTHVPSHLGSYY
# Outline: (§1)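 A tag-only sample was pooled with DNA-barcoded human transcription factors that had been expressed in yeast as GST fusions and captured on glutathione beads. The pools were incubated for 30 min at room temperature with 200 nmole of a random double-stranded 16-mer DNA library in Tris/NaCl/DTT/glycerol buffer, then washed, crosslinked with 0.1% formaldehyde, proximity-ligated (BsaI/T4 ligase, 1 h, 37 °C), PCR-amplified and sequenced on an Illumina NextSeq500. Binding signal is each hexamer's read frequency for a factor divided by its frequency for the tag-only sample.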
# ELK1 = molecular target: T2, ELK1 (Homo sapiens, UniProt P19419 1-428); conditions: protein: recombinant; tags: N-terminal GST; dsDNA, one strand shown
# T2 sequence: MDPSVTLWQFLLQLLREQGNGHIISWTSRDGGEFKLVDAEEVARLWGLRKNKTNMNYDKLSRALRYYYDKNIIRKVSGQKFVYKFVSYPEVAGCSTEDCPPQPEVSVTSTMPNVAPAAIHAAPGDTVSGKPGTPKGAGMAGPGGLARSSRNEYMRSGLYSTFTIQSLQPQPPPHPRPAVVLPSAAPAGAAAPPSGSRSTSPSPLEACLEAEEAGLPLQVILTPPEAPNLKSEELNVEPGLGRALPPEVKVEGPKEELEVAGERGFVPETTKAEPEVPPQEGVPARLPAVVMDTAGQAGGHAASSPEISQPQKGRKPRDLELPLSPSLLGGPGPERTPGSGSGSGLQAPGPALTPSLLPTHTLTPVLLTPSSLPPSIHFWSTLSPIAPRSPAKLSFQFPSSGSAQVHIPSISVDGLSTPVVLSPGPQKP
# Outline: as §1
# GABPA = molecular target: T3, GABPA (Homo sapiens, UniProt Q06546 1-454); conditions: protein: recombinant; tags: N-terminal GST; dsDNA, one strand shown
# T3 sequence: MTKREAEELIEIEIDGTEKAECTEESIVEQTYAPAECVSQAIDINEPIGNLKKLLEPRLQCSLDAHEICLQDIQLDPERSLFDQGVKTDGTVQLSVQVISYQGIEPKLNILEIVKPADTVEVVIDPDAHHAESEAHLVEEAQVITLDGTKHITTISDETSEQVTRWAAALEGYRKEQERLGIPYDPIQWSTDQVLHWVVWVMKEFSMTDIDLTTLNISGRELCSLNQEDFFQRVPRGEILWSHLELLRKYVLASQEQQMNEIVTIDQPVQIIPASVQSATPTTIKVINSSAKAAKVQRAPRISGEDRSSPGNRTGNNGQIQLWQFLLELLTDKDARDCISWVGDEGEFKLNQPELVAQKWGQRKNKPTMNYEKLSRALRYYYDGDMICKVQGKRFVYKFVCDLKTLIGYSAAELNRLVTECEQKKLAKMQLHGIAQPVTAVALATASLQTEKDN
# Outline: as §1
# ERG = molecular target: T4, ERG (Homo sapiens, UniProt P11308 1-479); conditions: protein: recombinant; tags: N-terminal GST; dsDNA, one strand shown
# T4 sequence: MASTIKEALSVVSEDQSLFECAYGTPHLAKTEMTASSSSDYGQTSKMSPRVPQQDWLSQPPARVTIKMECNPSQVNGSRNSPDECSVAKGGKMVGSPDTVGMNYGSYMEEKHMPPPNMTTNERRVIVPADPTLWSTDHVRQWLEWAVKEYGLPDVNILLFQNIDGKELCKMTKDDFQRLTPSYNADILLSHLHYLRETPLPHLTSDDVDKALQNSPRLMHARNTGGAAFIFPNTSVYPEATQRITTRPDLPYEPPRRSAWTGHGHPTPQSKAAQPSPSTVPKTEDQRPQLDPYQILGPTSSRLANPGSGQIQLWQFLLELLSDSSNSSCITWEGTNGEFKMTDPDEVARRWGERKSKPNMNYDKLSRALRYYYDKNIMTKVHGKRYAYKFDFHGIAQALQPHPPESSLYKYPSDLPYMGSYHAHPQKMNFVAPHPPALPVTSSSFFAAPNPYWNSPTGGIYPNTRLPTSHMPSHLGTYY
# Outline: as §1
# ELF1 = ELF1 (Homo sapiens, UniProt P32519 1-619); conditions: protein: recombinant; tags: N-terminal GST; dsDNA, one strand shown
# Outline: as §1
# EHF = molecular target: T5, EHF (Homo sapiens, UniProt Q9NZC4 1-300); conditions: protein: recombinant; tags: N-terminal GST; dsDNA, one strand shown
# T5 sequence: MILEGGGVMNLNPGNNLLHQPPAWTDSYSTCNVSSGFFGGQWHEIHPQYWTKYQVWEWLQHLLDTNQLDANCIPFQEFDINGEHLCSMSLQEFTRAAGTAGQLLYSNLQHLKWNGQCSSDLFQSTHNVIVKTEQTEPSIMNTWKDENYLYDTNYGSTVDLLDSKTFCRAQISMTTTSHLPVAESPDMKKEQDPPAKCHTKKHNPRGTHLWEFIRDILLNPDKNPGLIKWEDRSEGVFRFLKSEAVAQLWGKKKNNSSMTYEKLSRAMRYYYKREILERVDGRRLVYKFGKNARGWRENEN
# Outline: as §1
# SPI1 = SPI1 (Homo sapiens, UniProt P17947 1-270); conditions: protein: recombinant; tags: N-terminal GST; dsDNA, one strand shown
# Outline: as §1
# SPIB = SPIB (Homo sapiens, UniProt Q01892 1-262); conditions: protein: recombinant; tags: N-terminal GST; dsDNA, one strand shown
# Outline: as §1
# ELK3 = molecular target: T6, ELK3 (Homo sapiens, UniProt P41970 1-407); conditions: protein: recombinant; tags: N-terminal GST; dsDNA, one strand shown
# T6 sequence: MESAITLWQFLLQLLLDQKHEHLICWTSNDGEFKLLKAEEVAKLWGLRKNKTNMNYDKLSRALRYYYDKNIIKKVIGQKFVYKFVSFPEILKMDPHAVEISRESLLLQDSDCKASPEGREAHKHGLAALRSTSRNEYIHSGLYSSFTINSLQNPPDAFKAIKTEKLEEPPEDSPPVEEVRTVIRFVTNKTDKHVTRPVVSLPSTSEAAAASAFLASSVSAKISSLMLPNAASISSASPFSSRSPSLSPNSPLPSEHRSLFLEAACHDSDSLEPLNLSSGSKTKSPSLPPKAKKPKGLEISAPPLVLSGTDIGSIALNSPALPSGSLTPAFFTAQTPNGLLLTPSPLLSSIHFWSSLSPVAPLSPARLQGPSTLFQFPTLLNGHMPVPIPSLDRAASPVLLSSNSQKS
# Outline: as §1
# FEV = molecular target: T7, FEV (Homo sapiens, UniProt Q99581 1-238); conditions: protein: recombinant; tags: N-terminal GST; dsDNA, one strand shown
# T7 sequence: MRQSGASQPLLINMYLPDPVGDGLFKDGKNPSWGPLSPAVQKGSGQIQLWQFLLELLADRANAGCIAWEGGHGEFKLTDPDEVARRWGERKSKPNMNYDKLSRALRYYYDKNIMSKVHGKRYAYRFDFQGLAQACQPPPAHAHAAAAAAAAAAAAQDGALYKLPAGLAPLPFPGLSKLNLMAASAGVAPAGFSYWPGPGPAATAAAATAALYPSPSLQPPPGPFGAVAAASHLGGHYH
# Outline: as §1
# ETV5 = ETV5 (Homo sapiens, UniProt P41161 1-510); conditions: protein: recombinant; tags: N-terminal GST; dsDNA, one strand shown
# Outline: as §1
# HSF1 = HSF1 (Homo sapiens, UniProt Q00613 1-529); conditions: protein: recombinant; tags: N-terminal GST; chain copies: 3; dsDNA, one strand shown
# Outline: as §1
# SPIC = molecular target: T8, SPIC (Homo sapiens, UniProt Q8N5J4 1-248); conditions: protein: recombinant; tags: N-terminal GST; dsDNA, one strand shown
# T8 sequence: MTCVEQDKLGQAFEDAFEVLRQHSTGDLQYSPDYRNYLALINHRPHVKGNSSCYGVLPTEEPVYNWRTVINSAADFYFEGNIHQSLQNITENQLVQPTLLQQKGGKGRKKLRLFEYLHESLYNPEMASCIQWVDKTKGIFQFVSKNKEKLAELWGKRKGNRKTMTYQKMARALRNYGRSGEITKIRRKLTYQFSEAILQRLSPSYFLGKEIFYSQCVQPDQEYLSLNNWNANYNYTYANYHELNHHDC
# Outline: as §1
# ELF4 = ELF4 (Homo sapiens, UniProt Q99607 1-663); conditions: protein: recombinant; tags: N-terminal GST; dsDNA, one strand shown
# Outline: as §1
# ELK4 = molecular target: T9, ELK4 (Homo sapiens, UniProt P28324-2 1-405); conditions: protein: recombinant; tags: N-terminal GST; dsDNA, one strand shown
# T9 sequence: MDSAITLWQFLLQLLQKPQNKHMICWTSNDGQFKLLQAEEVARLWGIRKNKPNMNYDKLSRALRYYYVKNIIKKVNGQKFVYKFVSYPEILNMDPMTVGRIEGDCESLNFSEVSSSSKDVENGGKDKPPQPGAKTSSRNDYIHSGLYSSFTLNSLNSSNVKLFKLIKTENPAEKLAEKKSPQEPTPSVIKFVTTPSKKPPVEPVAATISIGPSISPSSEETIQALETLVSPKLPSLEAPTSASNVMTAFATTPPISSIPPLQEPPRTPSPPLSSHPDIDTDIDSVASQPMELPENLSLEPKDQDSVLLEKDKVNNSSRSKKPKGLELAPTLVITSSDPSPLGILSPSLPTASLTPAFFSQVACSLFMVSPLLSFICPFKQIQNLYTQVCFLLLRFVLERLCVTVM
# Outline: as §1
# ETV2 = molecular target: T10, ETV2 (Homo sapiens, UniProt O00321 1-342); conditions: protein: recombinant; tags: N-terminal GST; dsDNA, one strand shown
# T10 sequence: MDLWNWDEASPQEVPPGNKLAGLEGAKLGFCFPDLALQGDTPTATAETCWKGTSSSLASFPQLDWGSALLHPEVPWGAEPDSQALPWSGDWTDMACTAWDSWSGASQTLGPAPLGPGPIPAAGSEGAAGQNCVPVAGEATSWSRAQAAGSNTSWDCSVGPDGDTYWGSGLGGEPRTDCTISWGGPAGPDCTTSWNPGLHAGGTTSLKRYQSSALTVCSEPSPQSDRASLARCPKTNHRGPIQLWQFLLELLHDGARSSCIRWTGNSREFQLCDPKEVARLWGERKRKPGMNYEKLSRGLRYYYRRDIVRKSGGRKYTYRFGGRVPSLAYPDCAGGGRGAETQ
# Outline: as §1
# ELF3 = molecular target: T11, ELF3 (Homo sapiens, UniProt P78545 1-371); conditions: protein: recombinant; tags: N-terminal GST; dsDNA, one strand shown
# T11 sequence: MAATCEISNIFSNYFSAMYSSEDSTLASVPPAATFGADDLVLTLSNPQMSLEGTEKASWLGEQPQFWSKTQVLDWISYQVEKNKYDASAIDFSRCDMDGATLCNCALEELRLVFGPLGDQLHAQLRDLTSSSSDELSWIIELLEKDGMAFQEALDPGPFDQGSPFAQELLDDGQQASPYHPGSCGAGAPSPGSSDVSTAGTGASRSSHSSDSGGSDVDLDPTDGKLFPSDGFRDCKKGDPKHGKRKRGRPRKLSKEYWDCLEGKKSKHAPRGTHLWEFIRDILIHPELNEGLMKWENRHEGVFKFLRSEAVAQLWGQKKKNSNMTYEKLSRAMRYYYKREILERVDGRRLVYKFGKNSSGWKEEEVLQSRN
# Outline: as §1
# CRX = CRX (Homo sapiens, UniProt O43186 1-299); conditions: protein: recombinant; tags: N-terminal GST; dsDNA, one strand shown
# Outline: as §1
# ETV1 = ETV1 (Homo sapiens, UniProt P50549 1-477); conditions: protein: recombinant; tags: N-terminal GST; dsDNA, one strand shown
# Outline: as §1
# Chain of CRX (O43186 whole entry): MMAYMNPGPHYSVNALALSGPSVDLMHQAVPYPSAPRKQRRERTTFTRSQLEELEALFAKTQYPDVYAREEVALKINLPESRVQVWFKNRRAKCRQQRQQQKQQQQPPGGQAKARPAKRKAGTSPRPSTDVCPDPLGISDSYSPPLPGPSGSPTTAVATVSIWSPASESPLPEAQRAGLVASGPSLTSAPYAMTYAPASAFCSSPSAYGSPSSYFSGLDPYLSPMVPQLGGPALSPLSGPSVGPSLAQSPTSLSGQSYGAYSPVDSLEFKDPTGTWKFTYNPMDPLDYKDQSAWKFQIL
# Chain of ELF1 (P32519 whole entry): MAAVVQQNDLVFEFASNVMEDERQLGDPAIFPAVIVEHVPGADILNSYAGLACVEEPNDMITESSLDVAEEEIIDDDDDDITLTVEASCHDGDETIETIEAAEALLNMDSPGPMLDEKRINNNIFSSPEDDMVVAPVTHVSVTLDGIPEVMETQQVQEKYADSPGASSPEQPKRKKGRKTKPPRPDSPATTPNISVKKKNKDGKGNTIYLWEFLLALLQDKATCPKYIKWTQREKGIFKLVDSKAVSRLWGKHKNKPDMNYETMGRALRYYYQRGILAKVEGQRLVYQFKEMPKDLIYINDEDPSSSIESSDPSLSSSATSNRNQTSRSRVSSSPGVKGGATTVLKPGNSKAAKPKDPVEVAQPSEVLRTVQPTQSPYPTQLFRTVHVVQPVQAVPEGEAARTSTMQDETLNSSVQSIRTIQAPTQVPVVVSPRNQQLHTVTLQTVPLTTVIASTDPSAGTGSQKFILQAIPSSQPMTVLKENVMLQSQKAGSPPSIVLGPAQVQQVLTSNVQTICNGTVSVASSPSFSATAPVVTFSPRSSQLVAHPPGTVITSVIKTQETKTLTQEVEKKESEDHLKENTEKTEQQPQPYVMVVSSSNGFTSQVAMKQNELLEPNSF
# Chain of SPIB (Q01892 whole entry): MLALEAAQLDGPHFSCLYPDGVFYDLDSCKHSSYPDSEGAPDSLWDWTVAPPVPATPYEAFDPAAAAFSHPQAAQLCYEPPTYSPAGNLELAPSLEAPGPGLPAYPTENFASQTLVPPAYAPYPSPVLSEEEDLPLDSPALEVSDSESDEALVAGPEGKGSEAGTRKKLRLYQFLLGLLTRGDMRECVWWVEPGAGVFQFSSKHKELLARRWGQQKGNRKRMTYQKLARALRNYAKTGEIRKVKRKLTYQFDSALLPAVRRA
# Chain of HSF1 (Q00613 whole entry): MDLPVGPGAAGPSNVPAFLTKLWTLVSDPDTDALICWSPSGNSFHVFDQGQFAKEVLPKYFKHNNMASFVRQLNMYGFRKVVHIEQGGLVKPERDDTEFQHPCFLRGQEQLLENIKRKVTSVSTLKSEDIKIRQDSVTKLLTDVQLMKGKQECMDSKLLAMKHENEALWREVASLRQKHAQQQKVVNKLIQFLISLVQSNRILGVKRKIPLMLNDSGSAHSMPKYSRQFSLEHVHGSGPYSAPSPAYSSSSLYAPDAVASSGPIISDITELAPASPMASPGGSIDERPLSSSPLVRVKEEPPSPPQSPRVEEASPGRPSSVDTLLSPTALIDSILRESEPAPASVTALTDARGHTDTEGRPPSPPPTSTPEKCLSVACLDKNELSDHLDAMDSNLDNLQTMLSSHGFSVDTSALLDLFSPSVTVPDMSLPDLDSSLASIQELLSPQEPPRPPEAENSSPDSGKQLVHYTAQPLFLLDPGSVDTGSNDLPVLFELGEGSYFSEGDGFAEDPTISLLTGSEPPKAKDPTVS
# Chain of ELF4 (Q99607 whole entry): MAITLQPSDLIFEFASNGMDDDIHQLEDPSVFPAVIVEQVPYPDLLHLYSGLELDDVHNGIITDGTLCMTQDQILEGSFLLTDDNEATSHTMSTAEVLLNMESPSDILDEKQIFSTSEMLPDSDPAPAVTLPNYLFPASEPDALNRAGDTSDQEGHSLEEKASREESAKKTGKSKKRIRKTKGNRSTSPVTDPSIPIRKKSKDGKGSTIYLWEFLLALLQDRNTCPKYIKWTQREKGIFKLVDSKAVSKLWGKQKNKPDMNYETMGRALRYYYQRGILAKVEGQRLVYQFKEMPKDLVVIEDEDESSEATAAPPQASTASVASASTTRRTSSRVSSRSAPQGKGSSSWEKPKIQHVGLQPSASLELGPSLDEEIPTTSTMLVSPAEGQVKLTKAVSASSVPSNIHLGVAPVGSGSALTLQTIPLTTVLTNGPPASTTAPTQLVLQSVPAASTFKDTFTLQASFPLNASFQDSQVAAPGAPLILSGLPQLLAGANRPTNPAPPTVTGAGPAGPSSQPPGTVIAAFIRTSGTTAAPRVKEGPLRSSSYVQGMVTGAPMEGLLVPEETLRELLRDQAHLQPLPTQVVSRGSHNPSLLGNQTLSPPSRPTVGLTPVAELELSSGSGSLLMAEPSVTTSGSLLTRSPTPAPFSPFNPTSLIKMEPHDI
# Chain of ETV5 (P41161 whole entry): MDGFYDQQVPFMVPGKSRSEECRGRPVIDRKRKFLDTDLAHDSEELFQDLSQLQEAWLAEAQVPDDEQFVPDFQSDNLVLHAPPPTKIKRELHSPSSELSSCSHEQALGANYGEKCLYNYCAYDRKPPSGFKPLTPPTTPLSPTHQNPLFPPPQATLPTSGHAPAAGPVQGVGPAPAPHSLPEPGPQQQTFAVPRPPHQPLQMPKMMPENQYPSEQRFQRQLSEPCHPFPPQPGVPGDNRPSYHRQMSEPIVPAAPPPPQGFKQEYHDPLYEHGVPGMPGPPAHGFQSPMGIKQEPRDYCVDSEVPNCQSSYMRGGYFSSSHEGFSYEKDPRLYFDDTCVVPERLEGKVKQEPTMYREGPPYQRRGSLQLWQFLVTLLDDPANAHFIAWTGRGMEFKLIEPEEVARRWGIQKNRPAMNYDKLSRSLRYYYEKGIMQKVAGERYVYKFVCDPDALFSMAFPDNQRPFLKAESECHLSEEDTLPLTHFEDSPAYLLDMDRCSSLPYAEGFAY
# Chain of ETV1 (P50549 whole entry): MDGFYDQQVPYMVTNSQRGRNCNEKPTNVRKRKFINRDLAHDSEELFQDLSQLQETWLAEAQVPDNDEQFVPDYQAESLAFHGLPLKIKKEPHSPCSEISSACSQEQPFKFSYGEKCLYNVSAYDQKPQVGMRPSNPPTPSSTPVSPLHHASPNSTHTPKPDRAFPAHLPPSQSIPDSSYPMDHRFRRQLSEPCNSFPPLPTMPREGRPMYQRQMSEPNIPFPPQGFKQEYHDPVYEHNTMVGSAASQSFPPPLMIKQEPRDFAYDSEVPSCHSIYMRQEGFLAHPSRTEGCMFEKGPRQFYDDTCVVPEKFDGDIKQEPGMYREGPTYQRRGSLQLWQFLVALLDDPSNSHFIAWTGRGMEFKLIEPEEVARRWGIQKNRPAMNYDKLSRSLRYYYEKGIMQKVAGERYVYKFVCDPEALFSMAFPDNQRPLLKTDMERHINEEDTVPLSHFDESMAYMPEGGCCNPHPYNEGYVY
sequence,measurement,setting,value
TTGTTC,binding signal,FLI1,"1.5 fold enrichment (6-mer frequency, TF over GST control)"
same,binding signal,ELK1,"1.41 fold enrichment (6-mer frequency, TF over GST control)"
same,binding signal,GABPA,"1.53 fold enrichment (6-mer frequency, TF over GST control)"
same,binding signal,ERG,"1.34 fold enrichment (6-mer frequency, TF over GST control)"
same,binding signal,ELF1,"1.44 fold enrichment (6-mer frequency, TF over GST control)"
same,binding signal,EHF,"1.64 fold enrichment (6-mer frequency, TF over GST control)"
same,binding signal,SPI1,"1.51 fold enrichment (6-mer frequency, TF over GST control)"
same,binding signal,SPIB,"1.57 fold enrichment (6-mer frequency, TF over GST control)"
same,binding signal,ELK3,"1.39 fold enrichment (6-mer frequency, TF over GST control)"
same,binding signal,FEV,"1.43 fold enrichment (6-mer frequency, TF over GST control)"
same,binding signal,ETV5,"1.48 fold enrichment (6-mer frequency, TF over GST control)"
same,binding signal,HSF1,"1.89 fold enrichment (6-mer frequency, TF over GST control)"
same,binding signal,SPIC,"1.48 fold enrichment (6-mer frequency, TF over GST control)"
same,binding signal,ELF4,"1.37 fold enrichment (6-mer frequency, TF over GST control)"
same,binding signal,ELK4,"1.48 fold enrichment (6-mer frequency, TF over GST control)"
same,binding signal,ETV2,"1.48 fold enrichment (6-mer frequency, TF over GST control)"
same,binding signal,ELF3,"1.33 fold enrichment (6-mer frequency, TF over GST control)"
same,binding signal,CRX,"1.43 fold enrichment (6-mer frequency, TF over GST control)"
same,binding signal,ETV1,"1.49 fold enrichment (6-mer frequency, TF over GST control)"
